Laboratory results as given in PubChem BioAssay (Tox21).
A number with no mark means an inactive call. Records with an inconclusive call do not appear. Where a call stands in place of a potency, no number is given. Activity calls are given as the source filed them. Unless noted, calls follow the shape of the full dose curve.

Tests used:
[1] = Nuclear factor erythroid 2-related factor 2/antioxidant responsive element (Nrf2/ARE) small molecule agonists: qHTS cell viability counter screen in human keratinocytes (AID 1919968; active = well fitted curve in the direction sought with a large enough effect in the repeat runs; an effect the other way counts as inactive or inconclusive; also: nearly all actives have a fitted effect of over 55% in size; also: potency is read from the fitted curve at half-maximal effect)
How it was run: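 HaCaT ARE reporter line, 1,500 cells/well; 5 h settle, 37 C/5% CO2; cpd in DMSO pinned; 23 h exposure; CellTiter-Fluor, 1 h; fluorescence.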

[2] = target: KiSS-1 receptor (Homo sapiens) (UniProt Q969F8); experiment: Human kisspeptin (KISS1R) small molecule agonists, calcium flux assay in KISS1R-HEK293 cells (AID 1920064; active = well fitted curve in the direction sought with a large enough effect in the repeat runs; an effect the other way counts as inactive or inconclusive)
Chain of KiSS-1 receptor (Homo sapiens) (Q969F8 whole entry, looked up): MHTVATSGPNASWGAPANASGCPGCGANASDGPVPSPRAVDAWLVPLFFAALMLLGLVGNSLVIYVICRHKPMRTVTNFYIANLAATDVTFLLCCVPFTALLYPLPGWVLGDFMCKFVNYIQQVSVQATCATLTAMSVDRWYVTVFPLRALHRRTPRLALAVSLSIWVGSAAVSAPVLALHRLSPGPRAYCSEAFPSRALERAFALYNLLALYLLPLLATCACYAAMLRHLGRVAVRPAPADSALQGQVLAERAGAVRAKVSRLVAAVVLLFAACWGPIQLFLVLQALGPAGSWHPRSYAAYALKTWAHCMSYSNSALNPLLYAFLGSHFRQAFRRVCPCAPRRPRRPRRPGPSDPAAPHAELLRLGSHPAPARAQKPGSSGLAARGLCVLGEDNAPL
How it was run: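 Stable human KISS1R HEK293 line; 18 h plating, 37 C/5% CO2; calcium dye 1 h 37 C; compound pin transfer; kinetic fluorescence Ex/Em 480/540, 3 min.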

[3] = p53 small molecule agonists, cell-based qHTS assay with human liver microsomes: qHTS cell viability counter screen (AID 1963579); also: nearly all actives have a fitted effect of over 45% in size
How it was run: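 Cytotoxicity counter screen: p53RE-bla, 4,000 cells/well; 5 h settle, 37 C/5% CO2; cpd + HLM 0.5 mg/mL + NADPH 0.5 mg/mL (final); 16 h, 37 C; CellTiter-Glo, 30 min RT, luminescence.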

[4] = p53 small molecule agonists, cell-based qHTS assay with rat liver microsomes: qHTS cell viability counter screen (AID 1963580); also: nearly all actives have a fitted effect of over 45% in size
How it was run: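 p53RE-bla HCT-116 cells were exposed 16 h at 37 C to compounds with rat liver microsomes (0.5 mg/mL) and NADPH (0.5 mg/mL). Viability was measured in the same wells as ATP content by CellTiter-Glo luminescence.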

[5] = target: 5-hydroxytryptamine receptor 2A (Homo sapiens) (UniProt P28223); experiment: 5-hydroxytryptamine receptor 2A (HTR2A) small molecule antagonists, cell-based qHTS assay (AID 1963586); also: nearly all actives have a fitted effect of over 45% in size
Chain of 5-hydroxytryptamine receptor 2A (Homo sapiens) (P28223 whole entry, looked up): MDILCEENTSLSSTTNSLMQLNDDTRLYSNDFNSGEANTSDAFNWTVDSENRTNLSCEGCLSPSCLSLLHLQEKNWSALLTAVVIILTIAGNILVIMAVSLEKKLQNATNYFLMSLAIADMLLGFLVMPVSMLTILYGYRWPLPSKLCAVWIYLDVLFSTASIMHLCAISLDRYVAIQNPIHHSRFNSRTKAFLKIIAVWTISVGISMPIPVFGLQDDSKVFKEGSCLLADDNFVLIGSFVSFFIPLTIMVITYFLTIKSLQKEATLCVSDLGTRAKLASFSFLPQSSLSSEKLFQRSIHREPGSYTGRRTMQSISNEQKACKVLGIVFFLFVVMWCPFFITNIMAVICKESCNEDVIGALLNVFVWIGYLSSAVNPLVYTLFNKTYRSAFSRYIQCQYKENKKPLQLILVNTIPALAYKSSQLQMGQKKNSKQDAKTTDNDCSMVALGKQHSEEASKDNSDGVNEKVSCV
How it was run: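 Antagonist-mode intracellular calcium assay: DOI (4 nM) added after 5 min compound pre-incubation at room temperature to dye-loaded HTR2A-CHO cells. Fluorescence followed for 3 min, sampled every second.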

[6] = target: 5-hydroxytryptamine receptor 2A (Homo sapiens) (UniProt P28223); experiment: 5-hydroxytryptamine receptor 2A (HTR2A) small molecule agonists, cell-based qHTS assay (AID 1963587); also: nearly all actives have a fitted effect of over 30% in size; also: potency is read from the fitted curve at half-maximal effect
How it was run: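 CHO cells stably expressing human HTR2A, plated 18 h, loaded with calcium dye 1 h at 37 C. Agonist mode: compounds added and intracellular calcium fluorescence recorded kinetically for 2 min at 1 sec intervals.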

[7] = target: Muscarinic acetylcholine receptor M1 (Homo sapiens) (UniProt P11229); experiment: Cholinergic receptor muscarinic 1 (CHRM1) small molecule antagonists, cell-based qHTS assay (AID 1963588); also: nearly all actives have a fitted effect of over 40% in size
Chain of Muscarinic acetylcholine receptor M1 (Homo sapiens) (P11229 whole entry, looked up): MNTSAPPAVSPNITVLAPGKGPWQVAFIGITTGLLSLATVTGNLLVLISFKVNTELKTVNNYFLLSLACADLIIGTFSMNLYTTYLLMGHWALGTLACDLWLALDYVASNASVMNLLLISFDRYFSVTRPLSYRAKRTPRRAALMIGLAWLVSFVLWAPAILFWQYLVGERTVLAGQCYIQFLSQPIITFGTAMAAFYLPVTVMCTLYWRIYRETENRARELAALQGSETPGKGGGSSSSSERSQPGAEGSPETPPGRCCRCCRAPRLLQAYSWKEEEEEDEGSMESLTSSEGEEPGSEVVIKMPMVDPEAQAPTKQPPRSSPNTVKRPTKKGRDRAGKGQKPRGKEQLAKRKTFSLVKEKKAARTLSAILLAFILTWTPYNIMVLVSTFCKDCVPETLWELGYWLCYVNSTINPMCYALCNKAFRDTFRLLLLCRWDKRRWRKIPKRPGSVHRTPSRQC
How it was run: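 CHRM1-CHO calcium-flux assay, antagonist mode. Cells were seeded 18 h, dye-loaded 1 h at 37 C and given compound for 5 min at RT, then acetylcholine was added at 50nM. FDSS fluorescence was read 3 min; 15 concentrations, three runs.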

[8] = target: Muscarinic acetylcholine receptor M1 (Homo sapiens) (UniProt P11229); experiment: Cholinergic receptor muscarinic 1 (CHRM1) small molecule agonists, cell-based qHTS assay (AID 1963589); also: nearly all actives have a fitted effect of over 35% in size
How it was run: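 Human M1 in stable CHO line; 18 h plating, 1 h dye load 37 C; cpd added (agonist mode); Ca2+ fluorescence kinetic read, 1 s intervals; 15 conc, 3 runs.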

[9] = cAMP Responsive Elements (CRE) small molecule agonists, cell-based qHTS assay (AID 1963590)
How it was run: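 HEK 293T CRE-bla, 2,000 cells/well, 18 h preincubation 37 C/5% CO2; cpds (DMSO) pinned, 3 h; LiveBLAzer B/G FRET substrate, 2 h RT.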

[10] = target: Beta-2 adrenergic receptor (Homo sapiens) (UniProt P07550); experiment: Adrenergic beta2 receptor (ADRB2) small molecule antagonists, cell-based qHTS assay (AID 1963592); also: series mostly up to about 92 µM; nearly all actives have a fitted effect of over 50% in size
Chain of Beta-2 adrenergic receptor (Homo sapiens) (P07550 whole entry, looked up): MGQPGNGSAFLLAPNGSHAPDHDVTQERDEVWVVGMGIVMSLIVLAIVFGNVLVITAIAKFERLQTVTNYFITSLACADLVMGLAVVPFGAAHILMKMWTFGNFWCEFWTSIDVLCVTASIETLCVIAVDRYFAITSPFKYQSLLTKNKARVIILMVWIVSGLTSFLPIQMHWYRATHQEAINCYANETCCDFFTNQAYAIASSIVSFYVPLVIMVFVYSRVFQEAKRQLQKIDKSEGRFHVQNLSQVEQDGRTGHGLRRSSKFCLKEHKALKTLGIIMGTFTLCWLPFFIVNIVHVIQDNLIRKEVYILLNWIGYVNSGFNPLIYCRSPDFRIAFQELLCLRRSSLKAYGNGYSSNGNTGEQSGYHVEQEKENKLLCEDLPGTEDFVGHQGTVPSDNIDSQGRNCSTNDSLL
How it was run: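 Cells (CHO, stable ADRB2 overexpression) incubated 18-20hr at 37C; compounds added from DMSO; agonist mix (1nM isoproterenol, 100uM IBMX, 25uM Ro-20-1724) added; 0.5hr RT; d2-cAMP and anti-cAMP-cryptate added; 1hr RT; 665/615 nm read.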

[11] = target: D(2) dopamine receptor (Homo sapiens) (UniProt P14416); experiment: Dopamine D2 receptor (DRD2) small molecule agonists, cell-based qHTS assay (AID 1963594); also: nearly all actives have a fitted effect of over 35% in size; also: potency is read from the fitted curve at half-maximal effect
Chain of D(2) dopamine receptor (Homo sapiens) (P14416 whole entry, looked up): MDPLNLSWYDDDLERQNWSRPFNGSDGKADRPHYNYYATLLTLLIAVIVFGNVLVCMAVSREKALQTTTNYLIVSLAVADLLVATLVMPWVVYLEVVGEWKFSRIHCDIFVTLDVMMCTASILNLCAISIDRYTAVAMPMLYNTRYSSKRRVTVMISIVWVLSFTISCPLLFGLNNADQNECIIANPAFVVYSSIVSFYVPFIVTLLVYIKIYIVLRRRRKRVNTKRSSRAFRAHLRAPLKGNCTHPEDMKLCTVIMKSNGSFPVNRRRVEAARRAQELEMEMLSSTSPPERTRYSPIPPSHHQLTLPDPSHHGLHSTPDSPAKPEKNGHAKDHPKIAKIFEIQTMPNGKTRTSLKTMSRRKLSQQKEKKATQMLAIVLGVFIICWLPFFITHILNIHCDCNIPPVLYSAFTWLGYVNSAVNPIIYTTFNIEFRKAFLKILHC
How it was run: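 HEK293 cells stably expressing human DRD2, pre-treated with PDE inhibitor Ro20-1724 (0.1 mM final) and compound 10 min at room temperature, then stimulated with NKH477 (200nM […]) for 30 min. cAMP read by HTRF (665/620 nm).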

[12] = target: D(2) dopamine receptor (Homo sapiens) (UniProt P14416); experiment: Dopamine D2 receptor (DRD2) small molecule antagonists, cell-based qHTS assay (AID 1963595; active = well fitted inhibition curve with a large enough effect in the signal ratio in the repeat runs, with a control signal flat; the % refers to the signal ratio)
How it was run: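 Stable D2 receptor HEK293 line, 24 h after seeding. Compound preincubated 10 min, then quinpirole (12 nM) with forskolin analogue NKH477 (200 nM), 30 min, room temperature. Detection by time-resolved FRET of cAMP.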

[13] = G protein-coupled receptor (GPCR) small molecule agonists, calcium flux assay: HEK293 wild type cell line counter screen (AID 1920065)
How it was run: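 Kinetic fluorescence at Ex/Em 480/540, recorded every second over 3 min, served as the read-out after compound addition. Each compound was tested at 15 concentrations in triplicate on cells pre-loaded with calcium dye for 1 h.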

[14] = p53 small molecule agonists, cell-based qHTS assay: qHTS cell viability counter screen (AID 1963581); also: nearly all actives have a fitted effect of over 45% in size
How it was run: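 HCT-116 p53RE-bla cells, 4,000/well, plated 5 h before compound pin transfer; 16 h at 37 C; bla substrate 2 h RT; then CellTiter-Glo, 30 min RT, luminescence.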

[15] = cAMP Responsive Elements (CRE) small molecule antagonists, cell-based qHTS assay (AID 1963591; active = well fitted inhibition curve with a large enough effect in the signal ratio in the repeat runs, not every such curve was filed as active; the % refers to the signal ratio)
How it was run: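 Beta-lactamase reporter read by FRET substrate (LiveBLAzer B/G) after 2 h at room temperature. CRE-bla HEK293T cells had received compound plus 0.25 uM (final) NKH477 for 3 h at 37 °C.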

[16] = p53 small molecule agonists, cell-based qHTS assay with human liver microsomes (AID 1963577)
How it was run: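 Fluorescence of the beta-lactamase reporter in p53RE-bla cells, detected with LiveBLAzer substrate (2 h, room temperature, dark), served as the read-out after 16 h compound exposure at 37 C with human liver microsomes and NADPH, each 0.5 mg/mL final.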

[17] = p53 small molecule agonists, cell-based qHTS assay with rat liver microsomes (AID 1963578)
How it was run: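 Cells carrying a p53 response element–beta-lactamase reporter were plated and rested 5 h, then dosed with compound in DMSO plus rat liver microsomes and NADPH, each at 0.5 mg/mL final. After 16 h at 37 C, LiveBLAzer substrate was added for 2 h.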

[18] = p53 small molecule agonists, cell-based qHTS assay (AID 1963582; active = well fitted activation curve with a large enough effect in the signal ratio in the repeat runs, not every such curve was filed as active; the % refers to the signal ratio)
How it was run: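 Reporter line: p53RE-bla. Pre-incubation 5 h, 37 C, 5% CO2; compound (DMSO, pin tool) 16 h, 37 C; B/G FRET substrate 2 h RT; fluorescence intensity read.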

[19] = target: Beta-2 adrenergic receptor (Homo sapiens) (UniProt P07550); experiment: Adrenergic beta2 receptor (ADRB2) small molecule agonists, cell-based qHTS assay (AID 1963593);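 also: CHO cells stably overexpressing human ADRB2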
How it was run: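 CHO cells stably over-expressing ADRB2 were plated overnight at 37C, then dosed with compounds plus a stimulation mix containing 100uM IBMX and 25uM Ro-20-1724 for 0.5hr at room temperature. cAMP was measured by HTRF competition, 1hr.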

O=C1CCC(=O)N1Cl
Potency [1]: inactive
Potency [2]: inactive
Potency [3]: inactive
Potency [4]: inactive
Potency [5]: inactive
Potency [6]: inactive
Potency [7]: inactive
Potency [8]: inactive
Potency [9]: inactive
Potency [10]: inactive
Potency [11]: inactive
Potency [12]: inactive

CCCCC(CC)COS(=O)(=O)O (centres undefined)
Potency [1]: inactive
Potency [2]: inactive
Potency [13]: inactive
Potency [3]: inactive
Potency [4]: inactive
Potency [14]: inactive
Potency [6]: inactive
Potency [8]: inactive
Potency [9]: inactive
Potency [10]: inactive
Potency [11]: inactive

C[C@H]1[C@@H](c2ccccc2)NC(=O)N1C
Potency [1]: inactive
Potency [2]: inactive
Potency [3]: inactive
Potency [4]: inactive
Potency [14]: inactive
Potency [5]: inactive
Potency [6]: inactive
Potency [7]: inactive
Potency [8]: inactive
Potency [9]: inactive
Potency [15]: inactive
Potency [10]: inactive
Potency [11]: inactive
Potency [12]: inactive

CCN(CC)c1ccc2c(c1)Oc1cc(N(CC)CC)ccc1C21OC(=O)c2ccccc21
Potency [1]: 9.44 µM (active)
Potency [16]: inactive
Potency [17]: inactive
Potency [4]: inactive
Potency [18]: inactive
Potency [5]: inactive
Potency [6]: 21.3 µM (active)
Potency [7]: inactive
Potency [9]: inactive
Potency [15]: inactive
Potency [12]: inactive

CCCCOCCOC(=O)COc1nc(Cl)c(Cl)cc1Cl
Potency [1]: inactive
Potency [13]: inactive
Potency [16]: inactive
Potency [17]: inactive
Potency [3]: inactive
Potency [4]: inactive
Potency [18]: inactive
Potency [9]: inactive
Potency [15]: inactive
Potency [10]: inactive

CCCc1ccc(OCC(=O)N2CCN(C(=O)COc3ccc(CCC)cc3OC)CC2)c(OC)c1
Potency [1]: inactive
Potency [2]: inactive
Potency [17]: inactive
Potency [4]: inactive
Potency [14]: inactive
Potency [5]: inactive
Potency [6]: inactive
Potency [7]: inactive
Potency [8]: inactive
Potency [9]: inactive
Potency [15]: inactive
Potency [11]: inactive
Potency [12]: inactive

c1ccc(Cc2ccccc2)cc1
Potency [1]: inactive
Potency [2]: inactive
Potency [13]: inactive
Potency [3]: inactive
Potency [4]: inactive
Potency [18]: inactive
Potency [5]: inactive
Potency [6]: inactive
Potency [7]: inactive
Potency [8]: inactive
Potency [9]: inactive
Potency [15]: inactive
Potency [10]: inactive
Potency [11]: inactive
Potency [12]: inactive

O=[N+]([O-])c1ccc(Cl)cc1Cl
Potency [1]: inactive
Potency [13]: inactive
Potency [3]: inactive
Potency [4]: inactive
Potency [14]: inactive
Potency [5]: inactive
Potency [6]: inactive
Potency [7]: inactive
Potency [8]: inactive
Potency [9]: inactive
Potency [10]: inactive
Potency [19]: inactive
Potency [11]: inactive
Potency [12]: inactive

CC1(COc2ccc(CC3SC(=O)NC3=O)cc2)CCCCC1 (centres undefined)
Potency [1]: inactive
Potency [2]: inactive
Potency [16]: inactive
Potency [17]: inactive
Potency [4]: inactive
Potency [14]: inactive
Potency [18]: inactive
Potency [10]: inactive
Potency [19]: inactive
Potency [11]: 12.8 µM (active)
Potency [12]: inactive

Cc1cc(=O)c2c(O)c3c(O)cc(=O)c4c3c3c(cc(O)c1c23)C(C)(C)C=4O
Potency [1]: 4.11 µM (active)
activation [2]: 3.73% [at 15.8 µM]
activity change, negative = cytotoxicity [3]: -4.38% [at 13.5 µM]
activity, negative = inhibition [5]: 1.4% [at 12.7 µM]
Potency [6]: 0.657 µM (active)
activity, negative = inhibition [7]: 5.23% [at 12.6 µM]
activation [8]: 13.3% [at 15.8 µM]
activity change, negative = inhibition [10]: 0.889% [at 19 µM]
activation [11]: -19.9% [at 19 µM]
activity change, negative = inhibition [12]: 5.59% [at 18.9 µM]

CC(=O)CCC1=C(C)CCCC1(C)C
Potency [1]: inactive
Potency [2]: inactive
Potency [13]: inactive
Potency [4]: inactive
Potency [14]: inactive
Potency [5]: inactive
Potency [6]: inactive
Potency [7]: inactive
Potency [8]: inactive
Potency [9]: inactive
Potency [15]: inactive
Potency [10]: inactive
Potency [11]: inactive
